Test results: PubChem BioAssay (NCI)
Several values for one entry are separate records, joined by “and”; a condition that tells them apart may be missing. Identical values can stand only once. About 79,000 compounds went through this panel and 15% of them were active in at least one assay; those are over-represented in the sample as a whole. Where a structure was tested more than once in an assay, its records may differ in their call. Activity calls are given as the source filed them. No stated cut-off is given here; in the data, active means growth inhibition above about 70%; inactive means the rest.

How the values were obtained:
[1] = NCI Yeast Anticancer Drug Screen. Data for the wt1 strain (AID 149);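 further: 0% = growth of vehicle-treated wt1 cultures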; settings: S. cerevisiae wt1 strain (SPY 50644) growth inhibition, stronger effect = higher value
How it was run: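 Measured: growth of wt1 yeast under compound versus vehicle treatment, reported as inhibition.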

[2] = NCI Yeast Anticancer Drug Screen. Data for the rad50EPP+ strain (AID 151);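 further: 0% = growth of vehicle-treated control cultures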; settings: S. cerevisiae rad50 mutant strain, stronger effect = higher value
How it was run: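 Compounds were applied to the rad50EPP+ yeast strain, which bears a defined DNA repair alteration, and growth inhibition was determined relative to vehicle-treated cultures.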

[3] = NCI Yeast Anticancer Drug Screen. Data for the mgt1 strain (AID 153); settings: S. cerevisiae mgt1 mutant growth inhibition, stronger effect = higher value
How it was run: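 Strain: mgt1 yeast, one of a set carrying defined DNA damage repair or cell cycle control alterations. Compound-treated growth compared with vehicle.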

[4] = NCI Yeast Anticancer Drug Screen. Data for the rad50 strain (AID 155);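 further: 0% = growth of vehicle-only cultures of the same strain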; settings: S. cerevisiae rad50 strain growth inhibition, stronger effect = higher value
How it was run: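 Growth of the mutant yeast was measured after compound exposure and referenced to vehicle-treated cultures.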

[5] = NCI Yeast Anticancer Drug Screen. Data for the mec2-1 strain (AID 157); settings: S. cerevisiae mec2-1 strain, stronger effect = higher value
How it was run: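 Strain: mec2-1 (DNA repair/cell cycle alteration). Compound exposure, then growth measured; inhibition expressed relative to vehicle.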

[6] = NCI Yeast Anticancer Drug Screen. Data for the rad14 strain (AID 159);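 further: 0% = growth of vehicle-treated control cultures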; settings: S. cerevisiae rad14 strain growth inhibition, stronger effect = higher value
How it was run: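 Here, inhibition of yeast growth was measured after compound exposure, using a strain with a genetic defect in DNA damage repair and vehicle-treated cultures as the reference.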

[7] = NCI Yeast Anticancer Drug Screen. Data for the sgs1 mgt1 strain (AID 161);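 further: 0% = growth of cultures given vehicle only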; settings: S. cerevisiae sgs1 mgt1 strain, stronger effect = higher value
How it was run: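 Genetically altered yeast, compound exposure, growth inhibition relative to vehicle.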

[8] = NCI Yeast Anticancer Drug Screen. Data for the CLN2oe strain (AID 163);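 further: 0% = growth of vehicle-only control cultures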; settings: S. cerevisiae CLN2oe strain, stronger effect = higher value
How it was run: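 Growth of a genetically modified yeast strain is measured after compound exposure and compared with cultures given vehicle alone.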

[9] = NCI Yeast Anticancer Drug Screen. Data for the cln2 rad14 strain (AID 165);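 further: 0% = growth equal to vehicle treated cultures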; settings: S. cerevisiae cln2 rad14 strain, stronger effect = higher value
How it was run: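 Compounds are applied to the cln2 rad14 yeast strain, and growth is then compared with that of vehicle-treated cultures to give inhibition.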

[10] = NCI Yeast Anticancer Drug Screen. Data for the bub3 strain (AID 167); settings: S. cerevisiae bub3 mutant strain, stronger effect = higher value
How it was run: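 Whole-cell yeast assay. The mutant strain was incubated with compounds, and growth inhibition was determined by comparison with vehicle-treated cells.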

[11] = NCI Yeast Anticancer Drug Screen. Data for the wt2 strain (AID 169);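 further: 0% = growth of vehicle-treated yeast cultures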; settings: S. cerevisiae wt2 strain growth inhibition, stronger effect = higher value
How it was run: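 This strain belongs to a panel of yeast strains with defined genetic alterations in DNA damage repair or cell cycle control. Compounds are applied, and growth inhibition is measured against vehicle-treated cultures.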

[12] = NCI Yeast Anticancer Drug Screen. Data for the mlh1 strain (AID 171);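 further: 0% = growth of vehicle-treated control cultures of the same strain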; settings: S. cerevisiae mlh1 strain growth inhibition, stronger effect = higher value
How it was run: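 Growth of the mutant yeast strain after compound exposure, expressed as inhibition relative to vehicle-only controls.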

[13] = NCI Yeast Anticancer Drug Screen. Data for the sgs1 strain (AID 173);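 further: 0% = growth of vehicle-only control cultures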; settings: S. cerevisiae sgs1 mutant, stronger effect = higher value
How it was run: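 Growth of a yeast strain bearing a defined genetic alteration is measured after compound treatment. Inhibition is expressed relative to vehicle-only controls.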

[14] = NCI Yeast Anticancer Drug Screen. Data for the mlh1 rad18 strain (AID 175); settings: S. cerevisiae mlh1 rad18 strain growth inhibition, stronger effect = higher value
How it was run: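 Read-out is yeast growth inhibition, calculated against vehicle-only controls. The compound was applied to a strain engineered with DNA damage repair alterations.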

[15] = NCI Yeast Anticancer Drug Screen. Data for the rad18 strain (AID 177); settings: S. cerevisiae rad18 mutant growth inhibition, stronger effect = higher value
How it was run: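 Growth of the mutant yeast strain after compound exposure, normalised to vehicle-only cultures.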

[16] = NCI Yeast Anticancer Drug Screen. Data for the rad52 strain (AID 147);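 further: 0% = growth of vehicle-treated control cultures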; settings: S. cerevisiae rad52 mutant growth inhibition, stronger effect = higher value
How it was run: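 Compounds are applied to a genetically defined yeast strain lacking normal DNA damage repair, and inhibition of growth is expressed relative to cultures given vehicle only.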

[17] = at 5.0 µM (retest, dose inferred, filed as 0.5)
[18] = at 50.0 µM (retest, dose inferred, filed as 5.0)

Measured: growth inhibition

Cc1cc(N(CCOS(C)(=O)=O)CCOS(C)(=O)=O)ccc1C=Nc1ccc(-c2nc(Cc3ccccc3)sc2C)cc1
active: [1]; at 33.0 µM 90% | [1]; at 100.0 µM 98% | [2]; at 100.0 µM 92% | [3]; at 33.0 µM 90% | [3]; at 100.0 µM 98% | [4]; at 11.0 µM 71% | [4]; at 33.0 µM 93% | [4]; at 100.0 µM 97% | [5]; at 11.0 µM 72% | [5]; at 33.0 µM 93% | [5]; at 100.0 µM 98% | [6]; at 11.0 µM 80% | [6]; at 33.0 µM 96% | [6]; at 100.0 µM 96% | [7]; at 50.0 µM 85.5% and 85.9% | [8]; at 33.0 µM 91% | [8]; at 100.0 µM 97% | [10]; at 33.0 µM 89% | [10]; at 100.0 µM 98% | [11]; at 33.0 µM 92% | [11]; at 100.0 µM 98% | [12]; at 33.0 µM 92% | [12]; at 100.0 µM 97% | [13]; at 33.0 µM 94% | [13]; at 100.0 µM 98% | [14]; at 50.0 µM 77% | [15]; at 3.7 µM 73% | [15]; at 11.0 µM 90% | [15]; at 33.0 µM 94% | [15]; at 100.0 µM 98%
78% (active) and -3% (inactive): [14]; [17]
97% (active) and 43% (inactive): [14]; [18]
97% (active) and 46% (inactive): [5]; [18]
86.2% (active) and 27.1% (inactive): [9]; at 50.0 µM
95% (active) and 49% (inactive): [4]; [18]
84.2% (active) and 37% (inactive): [10]; at 50.0 µM
inactive: [1]; at 1.2 µM -29% | [1]; at 3.7 µM -10% | [1]; at 11.0 µM 28% | [2]; at 1.2 µM 1% | [2]; at 3.7 µM -19% | [2]; at 11.0 µM 10% | [2]; at 33.0 µM 37% | [3]; at 1.2 µM -24% | [3]; at 3.7 µM 4% | [3]; at 11.0 µM 55% | [4]; at 1.2 µM 12% | [4]; at 3.7 µM 23% | [4]; [17] 44% and 1% | [4]; at 50.0 µM 52.9% | [5]; at 1.2 µM -26% | [5]; at 3.7 µM 4% | [5]; [17] 40% and -3% | [5]; at 50.0 µM 49.3% | [6]; at 1.2 µM 3% | [6]; at 3.7 µM 38% | [7]; [17] 23% and 3% | [7]; [18] -12% and 43% | [8]; at 1.2 µM 23% | [8]; at 3.7 µM 0% | [8]; at 11.0 µM 57% | [9]; [17] 29% and 0% | [9]; [18] -12% and 35% | [10]; at 1.2 µM -32% | [10]; at 3.7 µM -38% | [10]; [17] 16% and -2% | [10]; at 11.0 µM 25% | [10]; [18] -14% and 55% | [11]; at 1.2 µM -12% | [11]; at 3.7 µM 10% | [11]; at 11.0 µM 48% | [12]; at 1.2 µM -32% | [12]; at 3.7 µM -15% | [12]; at 11.0 µM 46% | [13]; at 1.2 µM 3% | [13]; at 3.7 µM 15% | [13]; at 11.0 µM 66% | [15]; at 1.2 µM 41%

COc1oc(C(=O)NC2CCCCC2)c(-c2ccc(Cl)cc2)c1S(=O)(=O)c1ccccc1
inactive: [16]; at 1.2 µM -5% | [16]; at 3.7 µM 7% | [16]; at 11.0 µM 56% | [2]; at 1.2 µM -22% | [2]; at 3.7 µM -19% | [2]; at 11.0 µM -18% | [2]; at 33.0 µM -5% | [2]; at 100.0 µM -11% | [3]; at 1.2 µM -21% | [3]; at 3.7 µM -17% | [3]; at 11.0 µM 60% | [4]; at 1.2 µM -29% | [4]; at 3.7 µM -2% | [4]; [17] 64% | [4]; at 11.0 µM 48% | [5]; at 1.2 µM 1% | [5]; at 3.7 µM 3% | [5]; [17] 22% | [6]; at 1.2 µM -22% | [6]; at 3.7 µM -17% | [6]; at 11.0 µM 23% | [7]; [17] -10% | [9]; [17] 15% | [10]; at 1.2 µM -18% | [10]; at 3.7 µM -25% | [10]; [17] 8% | [10]; at 11.0 µM 47% | [11]; at 1.2 µM -1% | [11]; at 3.7 µM 22% | [12]; at 1.2 µM -20% | [12]; at 3.7 µM -7% | [12]; at 11.0 µM 41% | [13]; at 1.2 µM -4% | [13]; at 3.7 µM -1% | [13]; at 11.0 µM 52% | [14]; [17] 16% | [14]; at 50.0 µM 45.4% | [15]; at 1.2 µM -6% | [15]; at 3.7 µM -1% | [15]; at 11.0 µM 46%
active: [16]; at 33.0 µM 87% | [16]; at 100.0 µM 84% | [3]; at 33.0 µM 89% | [3]; at 100.0 µM 86% | [4]; at 33.0 µM 83% | [4]; [18] 92% | [4]; at 50.0 µM 75.1% | [4]; at 100.0 µM 78% | [5]; at 11.0 µM 70% | [5]; at 33.0 µM 92% | [5]; [18] 91% | [5]; at 50.0 µM 78.8% | [5]; at 100.0 µM 88% | [6]; at 33.0 µM 82% | [6]; at 100.0 µM 74% | [7]; [18] 88% | [7]; at 50.0 µM 78.2% | [9]; [18] 87% | [9]; at 50.0 µM 76.9% | [10]; at 33.0 µM 90% | [10]; [18] 88% | [10]; at 50.0 µM 72.5% | [10]; at 100.0 µM 84% | [11]; at 11.0 µM 89% | [11]; at 33.0 µM 91% | [11]; at 100.0 µM 82% | [12]; at 33.0 µM 84% | [12]; at 100.0 µM 81% | [13]; at 33.0 µM 89% | [13]; at 100.0 µM 84% | [14]; [18] 84% | [15]; at 33.0 µM 85% | [15]; at 100.0 µM 80%
